Test results: PubChem BioAssay
For some of these results: Measured potencies and affinities stand elsewhere. Calls of active or inactive are those of the source.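 Rule for the calls, unless noted: active = fluorescence ratio normalized to control raised more than 50% in primary screen plus both repeat runs; inactive = the rest.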

Tests used:
[1] = system: TRPC4 beta (transient receptor potential cation channel C4), mouse; experiment: activators of mouse TRPC4 channel, confirmation, cell-based, Fluo4 calcium, HEK293 TRPC4beta/mu-opioid, duplicates, 10 µM (AID 2426); details: Fluo4 calcium fluorescence, at 10 µM; active compounds read high
[2] = system: transient receptor potential cation channel C4 beta (TRPC4), mouse; experiment: activators of mouse TRPC4 channel, confirmation, cell-based, second round, Fluo4, HEK293 TRPC4beta/mu-opioid, 1 µM (AID 2461;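 active = primary screen active and over 50% activation in each of two duplicate runs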); details: Fluo4 calcium fluorescence, at 1 µM; active compounds read high
[3] = system: TRPC4 (transient receptor potential cation channel C4 beta), mouse; experiment: positive allosteric modulators of mouse TRPC4, confirmation, cell-based, second round, Fluo-4, HEK293 TRPC4beta/mu-opioid, 1 µM (AID 2554;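 active = primary screen hit whose fluorescence ratio, in both repeats, exceeds the weak agonist control mean by 3 SD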); details: DAMGO EC20, Fluo-4 calcium flux, at 1 µM; active compounds read high
[4] = system: TRPC4 beta (transient receptor potential cation channel C4), mouse; experiment: positive allosteric modulators of mouse TRPC4, confirmation, cell-based, Fluo-4, HEK293 TRPC4beta/mu-opioid (AID 2555;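 active = primary screen hit whose calcium fluorescence ratio, in both repeats, exceeds the weak agonist control mean by 3 SD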); details: DAMGO EC20, Fluo-4 calcium flux, at 10 µM; active compounds read high
[5] = biological target: Short transient receptor potential channel 4 (Mus musculus) (UniProt Q9QUQ5); experiment: inhibitors of mouse TRPC4 channel, confirmation, cell-based, Fluo4, HEK293 TRPC4beta/mu-opioid (AID 2636;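 active = calcium signal cut by more than 3 SD below the full-agonist control yet still positive, in both repeats and the earlier primary screen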); details: DAMGO, Fluo4 calcium flux, at 10 µM; active compounds read high
Short transient receptor potential channel 4 (Mus musculus), sequence (Q9QUQ5 whole entry, looked up): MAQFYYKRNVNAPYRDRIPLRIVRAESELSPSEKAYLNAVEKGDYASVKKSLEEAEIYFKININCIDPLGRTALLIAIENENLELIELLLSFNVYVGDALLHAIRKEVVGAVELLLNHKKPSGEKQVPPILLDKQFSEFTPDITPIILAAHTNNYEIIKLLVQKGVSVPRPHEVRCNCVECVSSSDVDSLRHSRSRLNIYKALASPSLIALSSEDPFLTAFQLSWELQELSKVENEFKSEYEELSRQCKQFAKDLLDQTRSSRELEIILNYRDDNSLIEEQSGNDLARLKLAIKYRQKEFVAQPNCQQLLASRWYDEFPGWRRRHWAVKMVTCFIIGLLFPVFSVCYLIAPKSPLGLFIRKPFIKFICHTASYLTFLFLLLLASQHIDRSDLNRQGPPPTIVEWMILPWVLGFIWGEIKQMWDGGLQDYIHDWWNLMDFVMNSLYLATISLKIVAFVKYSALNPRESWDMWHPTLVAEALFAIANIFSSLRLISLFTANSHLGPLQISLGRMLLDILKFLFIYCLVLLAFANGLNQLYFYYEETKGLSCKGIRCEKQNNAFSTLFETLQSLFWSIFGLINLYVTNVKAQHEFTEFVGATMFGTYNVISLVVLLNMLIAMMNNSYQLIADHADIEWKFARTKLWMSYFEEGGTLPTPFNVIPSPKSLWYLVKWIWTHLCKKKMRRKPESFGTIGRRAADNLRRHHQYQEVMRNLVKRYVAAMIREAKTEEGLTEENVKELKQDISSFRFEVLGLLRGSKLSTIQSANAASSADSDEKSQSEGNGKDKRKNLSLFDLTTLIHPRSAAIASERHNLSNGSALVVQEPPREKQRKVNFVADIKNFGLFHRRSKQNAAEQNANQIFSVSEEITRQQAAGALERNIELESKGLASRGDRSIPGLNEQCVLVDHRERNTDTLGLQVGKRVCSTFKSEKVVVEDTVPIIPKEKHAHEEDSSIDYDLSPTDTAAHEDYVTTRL

[6] = biological target: Short transient receptor potential channel 4 (Mus musculus) (UniProt Q9QUQ5); experiment: inhibitors of mouse TRPC4 channel, confirmation, cell-based, second round, Fluo4, HEK293 TRPC4beta/mu-opioid, 1 µM (AID 2637;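 active = calcium signal ratio cut to more than 3 SD under the fully stimulated control mean yet still positive, in both repeats and the primary screen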;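 for inhibition: percent of integrated ratio relative to wells lacking test compound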); details: Fluo4 calcium flux, DAMGO, at 1 µM; active compounds read high
[7] = biological target: Short transient receptor potential channel 4 (Mus musculus) (UniProt Q9QUQ5); experiment: mouse TRPC4 channel activators, dose response, cell-based, HEK293 TRPC4/mu-opioid, Fluo-4 calcium (AID 434937;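 active = primary screen activator hit with a dose response curve and TRPC4 channel activation at any tested dose; inactive = no activation, no dose response, or not a primary hit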)
[8] = biological target: Short transient receptor potential channel 4 (Mus musculus) (UniProt Q9QUQ5); experiment: TRPC4 positive allosteric modulators, dose response, cell-based, HEK293 TRPC4/mu-opioid, Fluo-4 calcium, EC20 DAMGO (AID 434941;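 active = earlier screen potentiator hit that boosts the TRPC4 ion channel at some dose, with a dose response; inactive = no potentiation, no dose response, or not a prior hit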;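 note: calcium entry triggered by an EC20 dose of DAMGO at the co-expressed mu-opioid receptor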)
[9] = biological target: Short transient receptor potential channel 6 (Mus musculus) (UniProt Q61143); experiment: inhibition of mouse TRPC6 channel, confirmation, selectivity assay for TRPC4 inhibitor project, cell-based, HEK293, membrane potential dye, duplicate (AID 434948;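 active = active in primary screen and both duplicates, each dropping signal beyond three positive-control SD with fluorescence still positive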); details: HEK293 TRPC6, membrane potential dye fluorescence, at 10 µM, stimulated with maximal-effect acetylcholine; active compounds read high
Short transient receptor potential channel 6 (Mus musculus), sequence (Q61143 whole entry, looked up): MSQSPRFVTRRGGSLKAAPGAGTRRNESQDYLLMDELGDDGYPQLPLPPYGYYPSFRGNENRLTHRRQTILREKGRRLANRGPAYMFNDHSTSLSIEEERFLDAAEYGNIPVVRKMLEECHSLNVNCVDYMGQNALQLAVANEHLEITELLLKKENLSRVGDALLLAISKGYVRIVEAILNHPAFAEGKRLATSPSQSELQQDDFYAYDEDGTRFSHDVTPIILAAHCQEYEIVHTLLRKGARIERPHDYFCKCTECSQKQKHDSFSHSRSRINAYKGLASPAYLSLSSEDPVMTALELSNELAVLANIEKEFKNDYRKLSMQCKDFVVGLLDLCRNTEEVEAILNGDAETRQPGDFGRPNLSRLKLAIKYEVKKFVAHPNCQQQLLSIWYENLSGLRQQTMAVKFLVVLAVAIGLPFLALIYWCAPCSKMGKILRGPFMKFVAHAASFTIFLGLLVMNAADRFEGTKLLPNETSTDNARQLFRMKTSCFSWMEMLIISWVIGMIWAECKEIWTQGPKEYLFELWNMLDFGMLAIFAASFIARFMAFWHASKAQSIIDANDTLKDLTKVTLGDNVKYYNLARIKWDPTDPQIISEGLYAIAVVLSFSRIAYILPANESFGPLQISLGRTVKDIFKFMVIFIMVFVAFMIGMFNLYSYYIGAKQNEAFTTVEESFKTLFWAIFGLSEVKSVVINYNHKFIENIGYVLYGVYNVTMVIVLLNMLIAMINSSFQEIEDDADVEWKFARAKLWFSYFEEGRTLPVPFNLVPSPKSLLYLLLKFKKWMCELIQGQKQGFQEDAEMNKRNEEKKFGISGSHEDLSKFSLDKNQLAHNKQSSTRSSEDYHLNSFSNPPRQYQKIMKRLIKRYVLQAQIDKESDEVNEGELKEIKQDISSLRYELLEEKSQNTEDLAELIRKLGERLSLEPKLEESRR

[10] = biological target: Short transient receptor potential channel 6 (Mus musculus) (UniProt Q61143); experiment: activation of mouse TRPC6 channel, confirmation, selectivity assay for TRPC4 activator project, cell-based, HEK293, membrane potential dye, duplicate (AID 434950;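 active = membrane potential signal rise above negative control mean plus 3 SD in both duplicates, also active in the earlier TRPC4 screen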); details: HEK293 TRPC6, membrane potential fluorescence, at 10 µM; active compounds read high
[11] = biological target: Short transient receptor potential channel 6 (Mus musculus) (UniProt Q61143); experiment: TRPC6 potentiation by TRPC4 potentiator hits, confirmation, selectivity assay for TRPC4 potentiator project, HEK293 cells, membrane potential dye, duplicate (AID 434952;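 active = compound raising the membrane signal above positive-control mean plus 3 SD in both repeats, and a primary screen hit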); details: HEK293 TRPC6, membrane potential dye fluorescence, at 10 µM, maximal acetylcholine added after compound; active compounds read high
[12] = biological target: Short transient receptor potential channel 4 (Mus musculus) (UniProt Q9QUQ5); experiment: calcium flux activators in TRPC4/5HT1a cells, counter-screen for TRPC4 activator project, cell-based, second counter screen, HEK293 TRPC4/5HT1a, Fluo-4 (AID 434977;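 active = calcium signal rise above buffer-control mean plus 5 SD in both duplicates, and also a hit in the primary screen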); details: Fluo-4 calcium flux, at 10 µM; active compounds read high
[13] = calcium flux inhibitors in TRPC4/5HT1a cells, confirmation, counter-screen for TRPC4 inhibitor project, cell-based, second counter screen, HEK293 TRPC4/5HT1a, Fluo-4 (AID 434978;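 active = primary screen active whose calcium signal fell more than 3 SD beyond the full-serotonin control mean in both duplicate plates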); details: Fluo-4 calcium flux, at 10 µM, serotonin added to trigger calcium flux; active compounds read high
[14] = system: TRPC4 (mouse), co-expressed with 5HT1a in HEK293; experiment: calcium flux potentiators in TRPC4/5HT1a cells, confirmation, counter-screen for TRPC4 potentiator project, cell-based, second counter screen, HEK293 TRPC4/5HT1a, Fluo-4 (AID 434979;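 active = signal rise over 3 SD above mean of control wells given weak agonist, in both repeats and first screen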); details: Fluo-4 calcium flux, at 10 µM, serotonin added at its EC20 dose; active compounds read high
[15] = calcium flux activation in mu-opioid HEK293 cells, confirmation, counter-screen for TRPC4 activator project, cell-based, HEK293 mu-opioid receptor line (AID 449723;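 active = hit in primary screen, with calcium signal over 5 SD above buffer well mean in both duplicates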;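 note: counter screen cells carry the mu-opioid receptor alone and lack TRPC4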); details: Fluo-4 calcium fluorescence, at 10 µM; active compounds read high
[16] = calcium flux enhancement in mu-opioid HEK293 cells, confirmation, counter-screen for TRPC4 allosteric potentiator project, cell-based, HEK293 mu-opioid receptor line (AID 449724;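 active = calcium signal rise more than 3 SD above the low-dose agonist control mean, in both duplicate plates and the primary screen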); details: Fluo-4 calcium flux, at 10 µM, compound added before EC20 DAMGO stimulus; active compounds read high

Measured: inhibition

NS(=O)(=O)c1ccc(Nc2nc(-c3ccc(O)cc3O)cs2)cc1
active: [5] 98% | [6] 47%
inactive: all other assays above

Cc1cccc(-n2ccnc2CN2CCC(CO)(Cc3ccccc3)CC2)c1
active: [5] 70%
inactive: all other assays above

CCOC(=O)C1(Cc2cccc(F)c2)CCN(Cc2c(C)nn(CC)c2C)CC1
active: [5] 86%
inactive: all other assays above

CC(OC(=O)CNC(=O)c1ccccc1F)C(=O)Nc1nc(-c2ccccc2)cs1 (stereo unspecified)
active: [5] 78% | [13] 44.3%
inactive: all other assays above

Cc1ccc(C(C)(C)C)cc1S(=O)(=O)Nc1nc2ccccc2nc1Cl
active: [13] 6.84%
inactive: all other assays above

Cc1nn(C)c(C)c1Sc1ccc(Br)cc1
active: [5] 82% | [13] 24.8%
inactive: all other assays above

O/N=C/c1ccccc1Oc1ccc(Cl)cc1
active: [5] 98% | [13] 7.58%
inactive: all other assays above

CC1Oc2ccccc2C=C1/C=N/Nc1ccc(C(=O)O)cc1 (stereo unspecified)
active: [5] 82% | [6] 51% | [13] 38.1%
inactive: all other assays above

Cc1ccc(Nc2cc(C)nc3c(C)cccc23)cc1
active: [6] 54% | [9] 22% | [13] 35.3%
inactive: all other assays above

O=C(CCCSc1nc2ccccc2[nH]1)NCc1ccccc1Cl
active: [5] 88% | [6] 46% | [13] 27.7%
inactive: all other assays above

CCCNC(=O)c1nnsc1S(=O)c1ccc(Cl)cc1 (stereo unspecified)
active: [5] 88% | [6] 42% | [13] 20.3%
inactive: all other assays above

Cc1c(CN2CCC(n3nccc3NC(=O)CCc3ccccc3)CC2)cnn1C
active: [5] 94% | [6] 68%
inactive: all other assays above

Cc1cccc(-n2nc(C)c3c(C(=O)O)cc(-c4cccs4)nc32)c1
active: [5] 89% | [13] 28.2%
inactive: all other assays above

Cc1cccn2c(=O)c(/C=N/O)c(N3CCCC3)nc12
active: [5] 57% | [6] 72% | [13] 35%
inactive: all other assays above

CC(C)=CCCC(C)CN1CCC(n2nccc2NC(=O)C2CCCC2)CC1 (stereo unspecified)
active: [5] 99% | [6] 63% | [13] 38%
inactive: all other assays above

C/C(CC(=O)N(C(C)C)C(C)C)=N\NC(=O)COc1ccc(Cl)cc1Cl
active: [5] 83%
inactive: all other assays above
